Screens (PubChem BioAssay)
Pol eta inh-1 – blocks human DNA polymerase eta activity; Q9Y253; recombinant Pol eta, fluorescent DNA replication assay; Potency, µM (top dose mostly 114 µM), inactives show top-dose activity change, negative = inhibition, most hits filed as inhibitors; 390,000 compounds, 1.2% hits; AID 588591; also: potency is read from the fitted curve at half-maximal effect; % is scaled to controls: 0 for no effect and ±100 for the full control effect
Target sequence (Q9Y253 whole entry, looked up): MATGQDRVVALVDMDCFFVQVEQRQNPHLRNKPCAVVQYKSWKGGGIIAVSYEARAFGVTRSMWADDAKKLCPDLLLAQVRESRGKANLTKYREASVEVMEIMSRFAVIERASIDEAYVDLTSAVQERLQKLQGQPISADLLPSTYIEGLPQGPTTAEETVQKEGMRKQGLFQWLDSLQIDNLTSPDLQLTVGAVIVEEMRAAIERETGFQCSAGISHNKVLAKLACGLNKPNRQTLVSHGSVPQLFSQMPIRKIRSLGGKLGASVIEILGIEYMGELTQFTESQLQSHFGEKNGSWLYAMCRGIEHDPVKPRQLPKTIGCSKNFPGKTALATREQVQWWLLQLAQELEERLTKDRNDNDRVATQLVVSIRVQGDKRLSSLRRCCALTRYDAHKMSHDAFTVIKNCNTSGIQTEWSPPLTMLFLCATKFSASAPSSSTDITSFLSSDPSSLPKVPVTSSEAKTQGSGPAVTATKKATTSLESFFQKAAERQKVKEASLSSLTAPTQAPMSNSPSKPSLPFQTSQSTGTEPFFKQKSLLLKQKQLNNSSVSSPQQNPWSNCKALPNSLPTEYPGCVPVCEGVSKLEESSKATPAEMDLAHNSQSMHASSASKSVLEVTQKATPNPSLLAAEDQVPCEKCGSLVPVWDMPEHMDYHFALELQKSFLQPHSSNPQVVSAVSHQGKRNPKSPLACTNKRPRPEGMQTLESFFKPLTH
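Pol eta (10 nM) was preincubated with compounds for 15 min at room temperature, after which fluorescent replication substrate (50 nM final) was added to start the reaction. Fluorescence was read kinetically at 0 and 10 min.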
Pol kappa inh-1 – inhibitors of human DNA polymerase kappa; purified Pol kappa, fluorescent DNA synthesis assay, 10 min; Potency, µM (titrated, usually from 107 µM), for the others: top-dose activity, negative = inhibition, most hits filed as inhibitors; 400,000 compounds, 0.53% hits; also: potency is read from the fitted curve at half-maximal effect; % is scaled to controls: 0 for no effect and ±100 for the full control effect
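Kinetic fluorescence readout at 0 and 10 min followed reaction start with substrate at 50 nM final. Beforehand, enzyme (10 nM Pol kappa) stood 15 min with compound at room temperature; buffer-only wells were negative controls.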
POLB inh – DNA polymerase beta (human) inhibition. P06746. Pol beta primer extension/strand displacement, fluorescence kinetic. Potency, µM (top dose mostly 114 µM), for the others: top-dose activity change, negative = inhibition, most hits filed as inhibitors. 340,000 compounds, 1.3% hits; also: potency is read from the fitted curve at half-maximal effect; % is scaled to controls: 0 for no effect and ±100 for the full control effect
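Homogeneous kinetic assay of primer extension and strand displacement by 10 nM Pol beta, preincubated 15 min at room temperature with compound before 50 nM substrate (final) was added. Read at 0 and 10 min; four-parameter Hill fit.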
Pol iota inh – blocks human DNA polymerase iota activity | Q9UNA4 | 390,000 compounds, 1% hits | Potency, µM (highest dose often 115 µM), inactives show at the top dose activity, negative = inhibition, usual class: inhibitors | Pol iota fluorescent replication assay, 10 min; also: potency is read from the fitted curve at half-maximal effect
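Fluorescent replication assay read twice, at 0 min and 10 min after adding 50 nM (final) substrate. Enzyme (10 nM) and compounds were first incubated 15 min at room temperature; enzyme-free buffer wells were negative controls.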
WRN helicase inh-1 – inhibitors of human WRN helicase; Potency, µM (highest dose often 114 µM), without a hit: at the top dose activity change, negative = inhibition, most hits filed as inhibitors; AID 651768; 360,000 compounds, 0.46% hits; WRN helicase unwinding, fluorescent forked duplex, kinetic; Q14191; also: potency is read from the fitted curve at half-maximal effect; % is scaled to controls: 0 for no effect and ±100 for the full control effect; nearly all actives have a fitted effect of over 55% in size
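Primary qHTS, 1536-well format. 20 nM WRN + compound, 15 min RT; start with 100 nM forked fluorophore/quencher duplex, 2 mM ATP (final); kinetic read ex 525/em 598 nm.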
BAZ2B confirm – inhibits human BAZ2B bromodomain, hit validation. 25 compounds, 100% hits. Potency, µM, hits mostly inhibitors. shares compounds with Pol kappa inh-1. AlphaScreen BAZ2B / biotin-H3K14Ac peptide displacement. AID 588809; calls by dose curve
BAZ2B bead ctr – interferes with AlphaScreen signal in BAZ2B counterscreen | shares compounds with Pol kappa inh-1 | 25 tested, under 10 active | Potency, µM (series often up to 57.1 µM), for inactives: at the top dose activity change, negative = inhibition, most hits filed as inhibitors | AlphaScreen biotin-His6 peptide bead counterscreen, signal decrease;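 active = clear concentration-dependent signal drop in the bead assay lacking the target, so a primary-screen artifact; inconclusive = weak, partial or single-dose response; inactive = no response, so a real primary hit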
PGK validate – TbPGK inhibition, hit validation | 500 compounds, 79% hits | shares compounds with Pol kappa inh-1 | AID 686980 | TbPGK coupled GAPDH assay, Kinase-Glo luminescence | Potency, µM (highest dose often 57.5 µM), without a hit: at the highest dose activity change, negative = inhibition, usual class: inhibitors; also: potency is read from the fitted curve at half-maximal effect; % is scaled to controls: 0 for no effect and ±100 for the full control effect; nearly all actives have a fitted effect of over 65% in size
POLI cherry-pick – Confirm cherry-picked inhibitors of human polymerase iota | 1,500 compounds, 77% hits | Pol iota primer extension, TAMRA/BHQ fluorescence | Potency, µM, most hits filed as inhibitors | shares compounds with Pol kappa inh-1; also: potency is read from the fitted curve at half-maximal effect
Pol kappa inh-2 – Pol kappa (human) inhibition, cherry-pick confirmation. purified Pol-kappa, fluorescent strand-displacement substrate. Potency, µM, hits mostly inhibitors. 920 compounds, 76% hits. AID 720501. shares compounds with Pol eta inh-1; also: potency is read from the fitted curve at half-maximal effect
Pol eta inh-2 – Pol eta (human) inhibition, cherry-pick confirmation; shares compounds with Pol eta inh-1; Pol eta primer extension, TAMRA/BHQ fluorescence, 10 min; Potency, µM, actives largely listed as inhibitors; 2,600 compounds, 64% hits; AID 720502; also: potency is read from the fitted curve at half-maximal effect
WRN helicase inh-2 – WRN helicase inhibition, cherry-pick retest | AID 720497 | 610 compounds, 63% hits | shares compounds with WRN helicase inh-1 | WRN helicase DNA unwinding, fluorescence kinetic | Potency, µM (top dose mostly 57.1 µM), for the others: top-dose activity, negative = inhibition, actives largely listed as inhibitors; also: potency is read from the fitted curve at half-maximal effect; nearly all actives have a fitted effect of over 65% in size
TO DNA binding – counter-screen for WRN helicase inhibitors: DNA binding | Potency, µM (series often up to 57.1 µM), for inactives: at the top dose activity change, negative = inhibition, hits mostly inhibitors | AID 720499 | shares compounds with WRN helicase inh-1 | 610 compounds, 10% hits | thiazole orange DNA binding displacement, fluorescence;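 also: drop in dye fluorescence marks compound binding to DNA; potency is read from the fitted curve at half-maximal effect; % is scaled to controls: 0 for no effect and ±100 for the full control effect; nearly all actives have a fitted effect of over 60% in size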
BLM counter – blocks human BLM helicase in WRN counterscreen. shares compounds with WRN helicase inh-1. Recombinant BLM helicase DNA unwinding, red fluorescence. Potency, µM (highest dose often 57.1 µM), for the others: at the top dose activity change, negative = inhibition, most hits filed as inhibitors. 610 compounds, 60% hits; also: potency is read from the fitted curve at half-maximal effect; nearly all actives have a fitted effect of over 60% in size
* marks the source's active call; other numbers are inactive results; i = inactive; u = inconclusive; x = no result given; [ ] = another dose, or the depositor's remark. The list is not random: actives were taken first. Their share in the collection is about 2.3%. Unless noted, calls follow the shape of the dose curve; as a rule, active = well fitted curve in the direction sought with a large enough effect; inconclusive = small, poorly fitted or top-dose-only effect, or another doubt; inactive = no such curve, though single readings can be large; an effect the other way counts as inactive or inconclusive.

SMILES | Pol eta inh-1 | Pol kappa inh-1 | POLB inh | Pol iota inh | WRN helicase inh-1 | POLI cherry-pick | Pol kappa inh-2 | Pol eta inh-2 | WRN helicase inh-2 | TO DNA binding | BLM counter | others
O=C1NC(=O)N(c2ccccc2F)C(=O)/C1=C/c1ccc(Sc2nc3ccccc3[nH]2)o1 | 20µM* | 22.4µM* | 22.4µM* | u | 22.4µM* | x | 26.7* | 30.1* | x | x | x
O=C1CC(=O)N(c2ccccc2F)C(=O)N1 | -4.1% | -5.4% | -29.9% | -22.4% | -8.9% | x | x | x | x | x | x
Cc1ccc(-n2nc3c(=O)n(CC(=O)NCC(C)c4ccccc4)nc(C)c3c2C)cc1 (stereo unspecified) | -25.3% | -11.0% | -1.9% | 31.0% | x | x | x | x | x | x | x
CC(C)N1C(=O)/C(=C/C=C/c2ccco2)C(=O)N(Cc2ccco2)C1=O | 2.51µM* | 22.4µM* | 22.4µM* | u | 35.5µM* | 18.9* | x | 9.53* | 17.1µM* | -2.4% | 8.57µM*
CCN1C(=O)C(=C2C=C(C)N(Cc3ccco3)C(C)=C2)C(=O)N(CC)C1=S | -17.1% | -5.2% | 3.3% | 36.8% | -3.6% | x | x | x | x | x | x
Cc1cc(/C=C2\C(=O)NC(=O)N(c3ccc(Br)cc3)C2=O)c(C)n1-c1cc(C(=O)O)cc(C(=O)O)c1 | 2.51µM* | 2.82µM* | 28.2µM* | u | 22.4µM* | 21.2* | 2.99* | 12* | 24.1µM* | -0.3% | -16.9% | PGK validate=u
CCOC(=O)CC(SP1(=S)OCC2(CCCCC2)CO1)C(=O)OCC (stereo unspecified) | u | -35.9% | x | u | -29.0% | x | x | 67.5* | x | x | x
C#Cc1cccc2c1c(C(=O)c1ccc(Cn3c(C)nc4cnccc43)c(F)c1)cn2C(=O)N(C)C | x | 7.8%[60.1 µM] | x | x | x | x | x | x | x | x | x
CCC(=O)CCCCC[C@@H]1NC(=O)[C@H]2CCCCN2C(=O)[C@H]([C@@H](C)CC)NC(=O)[C@H](Cc2cn(OC)c3ccccc23)NC1=O | x | -7.8%[60.1 µM] | x | x | x | x | x | x | x | x | x
Brc1c(Br)c(Br)c2n[nH]nc2c1Br | -2.1%[57.1 µM] | u | 5.5%[57.1 µM] | u | x | x | x | x | x | x | x
CCN1CC2(OC(=O)c3ccccc3NC(C)=O)CCC(OC)[C@]34C1[C@H](CC23)[C@@]1(O)C[C@H](OC)[C@H]2CC4C1(O)[C@H]2OC (stereo partly specified) | x | 14.6%[60.1 µM] | x | x | x | x | x | x | x | x | x
CCOC(=O)C1CCCN(c2ccc([N+](=O)[O-])c3nonc23)C1 (stereo unspecified) | 35.5µM* | 25.1µM* | 14.1µM* | 56.2µM* | u | 37.7* | 84.4* | 75.7* | 24.1µM* | i | 24.1µM*
CCN(CC(=O)Nc1c(F)cccc1F)C(=O)/C=C/c1ccc2ccccc2n1 | 1.12µM* | 8.91µM* | x | 4.47µM* | 22.4µM* | 9.47* | x | 19* | 19.2µM* | u | 3.83µM* | BAZ2B confirm=14.1*;BAZ2B bead ctr=u
CCCN1CCCC(c2cccc(O)c2)C1 (stereo unspecified) | -3.7%[57.1 µM] | x | 15.3%[57.1 µM] | 6.4%[58.9 µM] | x | x | x | x | x | x | x
O=[N+]([O-])c1cc(S(=O)(=O)c2ccc(O)c([N+](=O)[O-])c2)ccc1O | 2.82µM* | 44.7µM* | 11.2µM* | 17.8µM* | u | 59.7* | 6.7* | 30.1* | 19.2µM* | -9.7% | u
O=C1NC(=O)N(Cc2ccc(F)cc2)C(=O)/C1=C\c1ccc([N+](=O)[O-])s1 | 28.2µM* | 31.6µM* | u | 14.1µM* | 39.8µM* | 42.3* | x | 16.9* | 15.2µM* | 27.1µM* | 19.2µM*
O=C(O)Cc1ccc(-n2cccc2)cc1 | 3.55µM* | 44.7µM* | 4.47µM* | 12.6µM* | 39.8µM* | 11.9* | x | 7.57* | x | x | x | BAZ2B confirm=25.1*;BAZ2B bead ctr=u
Cc1occc1C(=O)Nc1ccccc1 | x | 18.0%[60.1 µM] | x | x | x | x | x | x | x | x | x
CCCCn1c(NC(=O)c2ccco2)c(C(=O)OCC)c2nc3ccccc3nc21 | u | -4.6% | 20.0% | 83.6% | u | x | x | x | x | x | x
CCN1C(=O)C(=C/C=C/c2ccco2)C(=O)N(CC)C1=S | 3.55µM* | u | 14.1µM* | u | 28.2µM* | 16.8* | 7.52* | 7.57* | 21.5µM* | 98.4% | 19.2µM* | PGK validate=29.1µM*
C[C@@H]1Cc2c(Cl)cc(C(=O)N[C@@H](Cc3ccccc3)C(=O)O)c(O)c2C(=O)O1 | x | -8.9%[60.1 µM] | x | x | x | x | x | x | x | x | x
COc1ccc(CN2C(=O)NC(=O)/C(=C\c3ccco3)C2=O)cc1 | 8.91µM* | 25.1µM* | 12.6µM* | u | 22.4µM* | 26.7* | x | 26.9* | 19.2µM* | -14.2% | 8.57µM*
O=C1NC(=S)N(c2ccccc2)C(=O)/C1=C/c1ccco1 | 0.794µM* | 2.51µM* | 10µM* | 1.58µM* | 0.947µM* | 0.474* | 0.67* | 0.757* | 0.961µM* | 10.8µM* | 0.192µM* | PGK validate=0.326µM*
OC(c1ccc(Cl)cc1)(c1cncnc1)c1ccccc1Cl (stereo unspecified) | x | 11.4%[60.1 µM] | x | x | x | x | x | x | x | x | x
Cc1cccc(NP(=O)(Oc2ccccc2F)Oc2ccccc2F)c1 | -10.5% | -10.5% | -14.7% | 2.9% | -6.0% | x | x | x | x | x | x
CN(C)[C@@H]1C(=O)C(C(N)=O)=C(O)[C@@]2(O)C(=O)C3=C(O)c4c(O)cccc4[C@@](C)(O)[C@H]3[C@H](O)[C@@H]12 | 3.98µM* | 2.82µM* | 2.82µM* | u | 20µM* | 9.47* | 8.44* | 26.9* | 17.1µM* | u | 13.6µM*
